Several values for one entry are separate records, joined by “and”; a condition that tells them apart may be missing. Equal entries are not always repeated. Hit rate of the full screen: of about 320,000 compounds, about 2,100 (0.66%) were called active. Another 53% or so got no clear call; they are omitted. Calls follow the shape of the dose curve; as a rule, active = well fitted inhibition curve with a large enough effect in the signal ratio, with a control signal flat (not every such curve was filed as active); inconclusive = small, poorly fitted or top-dose-only effect, or effect the other way, or a change in a side signal; inactive = flat fitted curve, though single readings scatter; the % refers to the signal ratio. This excerpt belongs to a sample that is enriched for actives.
Test: qHTS Assay for Lipid Storage Modulators in Drosophila S3 Cells;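 as to cell number change: cells counted by Cell Tracker Red CMTPX staining in the red channel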; as to lipid storage change, negative = inhibition: % is scaled to controls: 0 for no effect and ±100 for the full control effect
Settings: BODIPY lipid droplet fluorescence, 18-24 h, cells fed with added oleic acid; cell number change: measured here: cell count max response; series mostly up to 46.1 µM; lipid storage change, negative = inhibition: at the top concentration
Summary of the method: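 Laser-scanning cytometry quantifies lipid droplet accumulation (500–530 nm total intensity; droplet/cell object ratio) in oleic acid-fed (400 uM added) Drosophila S3 cells treated with a concentration series. 20 uM Triacsin C defined 100% inhibition.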
Potency is read from the fitted curve at half-maximal effect.

Compound	lipid storage change, negative = inhibition	cell number change	Potency	outcome
CN(Cc1cccc(F)c1)C(=O)c1cc(S(=O)(=O)N2CCOCC2)ccc1N1CCCC1	2.59% (inactive)	-6.74%	–	–
c1ccc(C[C@H]2CNCCN2CCc2cccc3ccccc23)cc1	2.45% (inactive)	-0.264%	–	–
COc1ccc(NC(=O)CSc2nc3ccccc3nc2N2CCCCC2)cc1	-10.7% (inactive)	-10.4%	–	–
Cc1ccc(NC(=O)C(=O)NCCc2c[nH]c3ccccc23)cc1C	3.29% [at 9.22 µM] (inactive)	15%	–	–
O=C(O)CCc1ccc(-c2ccc(Br)cc2)n1Cc1ccco1	–	-8.78%	6.51 µM (active)	–
CC(CNC(=O)CCC(=O)N1CCOc2ccccc21)c1ccccc1 (configuration not stated)	–	5.19%	–	inactive
COc1ccccc1NC(=O)C(C)NS(=O)(=O)c1ccc(Cl)cc1 (configuration not stated)	–	10.9%	6.51 µM (active)	–
O=C(CCC(=O)N(CC(=O)NC1CCCC1)Cc1ccccc1)Nc1nccs1	–	6.76%	3.66 µM (active)	–
COc1ccccc1C(CNC(=O)c1cc(C)nc2ccccc12)N(C)C (configuration not stated)	–	9.21%	–	inactive
CCN1CCCC1CNC(=O)C(=O)NC (configuration not stated)	-3.62% (inactive)	1.27%	–	–
CCn1c(=N)c(S(=O)(=O)c2ccc(C)cc2)cc2c(=O)n3ccccc3nc21	16.3% (inactive)	11.4%	–	–
O=C(CSc1ccc(Cl)cc1)Nc1cccc(-c2nc3ncccc3o2)c1	–	-12.7%	1.3 µM (active)	–
N#C/C(=C\c1cccnc1)C(=O)Nc1ccccc1	16% (inactive)	-2.7%	–	–
COC(=O)c1ccccc1NC(=O)C1=CC(c2cccs2)=NS(=O)(=O)N1C	14.1% (inactive)	5.19%	–	–
CCN1C(=O)/C(=C\c2ccc(-c3cccc(C(=O)OC)c3)o2)SC1=Nc1ccc(C(=O)O)cc1	–	-21.2%	6.51 µM (active)	–
Nc1c(C(=O)NCCc2ccccc2)nnn1Cc1ccc(Cl)cc1	8.7% (inactive)	-16.5%	–	–
Cc1noc(NS(=O)(=O)c2ccc(NC(=O)CCn3c(=O)oc4ccccc43)cc2)c1C	9.9% (inactive)	–	–	–
CCCCn1c(CN2CCN(c3ccccc3)CC2)nc2c1c(=O)n(C)c(=O)n2C	–	-29.7%	20.6 µM (active)	–
O=[N+]([O-])c1ccc2c3n([n+]([O-])c2c1)CCN=C3c1ccc(Cl)cc1	8.37% (inactive)	12.6%	–	–
O=C(NCCS(=O)(=O)N1CCN(c2ccccc2)CC1)c1ccc(Br)o1	10.4% [at 0.0737 µM] (inactive)	–	–	–
O=C(O)CCCCCN1C(=O)/C(=C/c2ccncc2)SC1=S	-21.5% (inactive)	8.67%	–	–
COC(=O)C1=C(C)N(Cc2ccccc2)C(=NCc2cccc(Cl)c2)N[C@H]1c1ccccc1	–	-18.9% and 6.44%	inactive	–
CC1=NN(C(=O)Cc2ccc([N+](=O)[O-])cc2)C(O)(C(F)(F)C(F)(F)F)C1 (configuration not stated)	5.48% (inactive)	24%	–	–

Compound	lipid storage change, negative = inhibition	cell number change	Potency	outcome
COc1cccc(/C=C2\SC(=S)N(CCCC(=O)N3CCCCC3CCO)C2=O)c1 (configuration not stated)	–	–	–	inactive
O=C(O)c1cccc(Nc2ncnc3ccc(Br)cc23)c1	-2.57% (inactive)	-2.61%	–	–
CCc1ccc(CNC(=O)CCCn2c(=O)c3cccn3c3cccnc32)cc1	–	–	–	inactive
O=C(CNC(c1ccccc1)c1ccccc1)NCc1ccccc1Cl	-4.84% (inactive)	11.7%	–	–
COC(=O)c1ccc(-n2c(C)ccc2-c2ccccc2)cc1	–	–	–	inactive
O=C(Nc1nnc(-c2cccs2)o1)C1CC1	-0.337% (inactive)	-5.18%	–	–
COC(=O)C(C(=O)OC)C(C[N+](=O)[O-])c1ccc(OC)cc1 (configuration not stated)	-0.0854% (inactive)	-3.46%	–	–
O=C(CN1C(=O)CCC1=O)Nc1cccc(NC(=O)CN2C(=O)CCC2=O)c1	-8.67% (inactive)	-5.66%	–	–
O=S(=O)(c1cccc2cccnc12)N(CCO)CCO	–	-16.7%	–	inactive
CCOC(=O)C1(C)NC(c2ccc(O)cc2)C2C(=O)N(c3ccccc3)C(=O)C21 (configuration not stated)	–	13.7%	20.6 µM (active)	–
Cc1ccccc1NC(=O)C(=O)NC(C)CCc1ccccc1 (configuration not stated)	–	7.44%	7.31 µM (active)	–
NS(=O)(=O)c1ccc(CCNC(=O)c2ccc3c(c2)OCCO3)cc1	-3.84% (inactive)	12.5%	–	–
COc1ccc(/C=N/NC(=O)C(O)(c2ccccc2)c2ccccc2)cc1OC	22.7% (inactive)	3.71%	–	–
COc1ccccc1-c1cc(C(=O)N2CCc3ccccc3C2)c2ccccc2n1	12.1% (inactive)	-2.91%	–	–
Cc1cccc(NC(=O)CCC(=O)N2CCOCC2)n1	6.69% (inactive)	-0.208%	–	–
C=CCn1c(SCC(=O)NC(=O)c2cccc([N+](=O)[O-])c2)nnc1-c1ccccc1F	-0.693% (inactive)	-9.47%	–	–
O=C(NCCN1CCOCC1)c1sc2ccccc2c1Cl	-5.29% (inactive)	-1.8%	–	–
O=C1C(Cc2ccc(O)cc2)NC(=S)N1C1CCCCC1 (configuration not stated)	-15.9% (inactive)	9.32%	–	–
CC(C)CCNC(=O)CN(Cc1ccco1)C(=O)c1snc(C(N)=O)c1N	7.91% (inactive)	8.95%	–	–
COc1ccc(N2CCN(C(=O)CN3C(=O)NC4(CCCCCC4)C3=O)CC2)cc1	–	-6.83%	5.8 µM (active)	–
Cc1cccc(C)c1NC(=O)CNC(=O)C1CCCN(C(=O)c2ccc(Cl)cc2)C1 (configuration not stated)	10.7% (inactive)	1.48%	–	–
COc1ccc(C2=NC(C)(C)Cc3cc(OC)c(OC)cc32)cc1	14.1% (inactive)	-1.73%	–	–
CN1CCCC(OC(=O)c2cccc(S(=O)(=O)N3CCCCCC3)c2)C1 (configuration not stated)	-6.87% (inactive)	5.11%	–	–
